Laboratory results reported in the supplement of paper PMC12645437, “Orthogonal IMiD-Degron Pairs Induce Selective Protein Degradation in Cells” (ACS Chemical Biology, 2025).
Whole data set: some 8,300 sequences, median “log2 fold change of degron read counts, EGFP-low vs EGFP+ sorted cells (limma voom), compound-induced degradation” near -1.1, cut for the highest 2% near 3.2. Only a selection was taken, and the highest values are over-represented in it overall.

T1: CRBN, Q96SW2
T1 chain: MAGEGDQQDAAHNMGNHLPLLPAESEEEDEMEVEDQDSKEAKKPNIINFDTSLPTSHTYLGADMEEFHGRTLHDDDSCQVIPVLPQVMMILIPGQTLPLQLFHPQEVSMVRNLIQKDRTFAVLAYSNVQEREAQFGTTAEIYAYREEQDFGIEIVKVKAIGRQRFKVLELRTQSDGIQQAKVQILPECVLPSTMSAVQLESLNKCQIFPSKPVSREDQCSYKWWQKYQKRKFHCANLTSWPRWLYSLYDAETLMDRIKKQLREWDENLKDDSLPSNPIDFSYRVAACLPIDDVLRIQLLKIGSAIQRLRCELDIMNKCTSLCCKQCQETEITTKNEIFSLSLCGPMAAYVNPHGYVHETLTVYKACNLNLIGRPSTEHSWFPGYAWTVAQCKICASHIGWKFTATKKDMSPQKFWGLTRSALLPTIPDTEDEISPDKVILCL


Target: T1, CRBN, Q96SW2
Test: log2 fold change of degron read counts, EGFP-low vs EGFP+ sorted cells (limma voom), compound-induced degradation; higher = more compound-induced degradation of the degron-EGFP fusion; degrons are variants of IKZF1/3 zinc finger 2; compound dose not given here
Conditions: Jurkat, 18 h
[1] = compound: compound 19 (5-tert-butyl-thalidomide)
[2] = compound: compound 22 (5-morpholino-thalidomide)
[3] = compound: compound 33 (diphenyl IMiD analogue)
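Further: pooled lentiviral library of zinc finger degron-EGFP fusions in mCherry-positive Jurkat cells, FACS-sorted after compound exposure, with degron abundance counted by next-generation sequencing.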

Sequence	log2 fold change of degron read counts [1]	log2 fold change of degron read counts [2]	log2 fold change of degron read counts [3]	log2 fold change of degron read counts (compound: thalidomide)
LDCEICGFECTQKGNLLRHIKL [46L_47D_49E_50I_52G_53F_54E_55C_67L_, Q9UKT9]	-1.93	-2.68	-2.74	-1.97
FTCPICGAKFTQKGNLLRHIKL [46F_47T_49P_50I_52G_53A_54K_55F_67L_, Q9UKT9]	0.0311	2.04	-0.046	2.35
FVCPICGAKFTQKGNLLRHIKL [46F_47V_49P_50I_52G_53A_54K_55F_67L_, Q9UKT9]	-0.253	1.93	-0.152	2.45
FYCNICGAKFTQKGNLLRHIKL [46F_47Y_49N_50I_52G_53A_54K_55F_67L_, Q9UKT9]	1.97	2.19	-0.298	-0.655
FQCPICGAKFTQKGNLLRHIKL [46F_47Q_49P_50I_52G_53A_54K_55F_67L_, Q9UKT9]	0.535	3	0.562	3.44
FSCPICGAKFTQKGNLLRHIKL [46F_47S_49P_50I_52G_53A_54K_55F_67L_, Q9UKT9]	2.33	1.67	-0.456	1.28
FCCPICGAKFTQKGNLLRHIKL [46F_47C_49P_50I_52G_53A_54K_55F_67L_, Q9UKT9]	2.65	2.05	0.122	2.09
FGCPICGAKFTQKGNLLRHIKL [46F_47G_49P_50I_52G_53A_54K_55F_67L_, Q9UKT9]	3.59	1.76	-0.616	1.31
FNCPICGAKFTQKGNLLRHIKL [46F_47N_49P_50I_52G_53A_54K_55F_67L_, Q9UKT9]	2.07	0.6	-1.08	0.72
FMCNICGAKFTQKGNLLRHIKL [46F_47M_49N_50I_52G_53A_54K_55F_67L_, Q9UKT9]	-1.58	-1.36	-0.574	-0.374
FQCNICGAKFTQKGNLLRHIKL [46F_47Q_49N_50I_52G_53A_54K_55F_67L_, Q9UKT9]	-1.16	1.71	-0.442	3.26
FACPICGAKFTQKGNLLRHIKL [46F_47A_49P_50I_52G_53A_54K_55F_67L_, Q9UKT9]	3.43	1.44	-1.12	0.992
FMCPICGAKFTQKGNLLRHIKL [46F_47M_49P_50I_52G_53A_54K_55F_67L_, Q9UKT9]	-0.0561	0.0581	0.821	0.888
FWCNVCGAPFTQKGNLLRHIKL [46F_47W_49N_50V_52G_53A_54P_55F_67L_, Q9UKT9]	1.34	1.28	0.648	-0.594
FNCNQCGRAFTQKGNLLRHIKL [46F_47N_49N_50Q_52G_53R_54A_55F_67L_, Q9UKT9]	-2.53	-3	-2.84	-2.82
FLCNQCGRKFTQKGNLLRHIKL [46F_47L_49N_50Q_52G_53R_54K_55F_67L_, Q9UKT9]	-3.07	-2.98	-2.46	-1.94
FTCEVCGADFTQKGNLLRHIKL [46F_47T_49E_50V_52G_53A_54D_55F_67L_, Q9UKT9]	-1.27	-0.646	-0.114	0.571
FWCDVCGAFFTQKGNLLRHIKL [46F_47W_49D_50V_52G_53A_54F_55F_67L_, Q9UKT9]	0.953	1.36	-0.00384	-1.88

Sequence	log2 fold change of degron read counts [1]	log2 fold change of degron read counts [2]	log2 fold change of degron read counts [3]	log2 fold change of degron read counts (compound: thalidomide)
FECNVCGAIFTQKGNLLRHIKL [46F_47E_49N_50V_52G_53A_54I_55F_67L_, Q9UKT9]	-2.34	-1.7	-0.347	0.492
FVCEQCGAIFTQKGNLLRHIKL [46F_47V_49E_50Q_52G_53A_54I_55F_67L_, Q9UKT9]	-2.11	-2.38	-0.483	-1.05
FWCPICGAKFTQKGNLLRHIKL [46F_47W_49P_50I_52G_53A_54K_55F_67L_, Q9UKT9]	2.94	3.43	1.1	0.827
FHCPICGAKFTQKGNLLRHIKL [46F_47H_49P_50I_52G_53A_54K_55F_67L_, Q9UKT9]	2.6	2.09	-0.0644	0.674
FRCPICGAKFTQKGNLLRHIKL [46F_47R_49P_50I_52G_53A_54K_55F_67L_, Q9UKT9]	-0.704	0.123	0.417	0.809
FFCDQCGANFTQKGNLLRHIKL [46F_47F_49D_50Q_52G_53A_54N_55F_67L_, Q9UKT9]	-0.567	-0.255	-1.24	-2.4
FSCDVCGAPFTQKGNLLRHIKL [46F_47S_49D_50V_52G_53A_54P_55F_67L_, Q9UKT9]	0.883	-0.0159	-0.896	-0.557
LQCNQCGFHCTQKGNLLRHIKL [46L_47Q_49N_50Q_52G_53F_54H_55C_67L_, Q9UKT9]	-2.12	-2.37	-2.09	-1.42
FFCNQCGHGFTQKGNLLRHIKL [46F_47F_49N_50Q_52G_53H_54G_55F_67L_, Q9UKT9]	-2.03	-2.15	-2.79	-2.52
LECPICGFMCTQKGNLLRHIKL [46L_47E_49P_50I_52G_53F_54M_55C_67L_, Q9UKT9]	-0.459	-0.68	1.22	2.37
LWCPICGFMCTQKGNLLRHIKL [46L_47W_49P_50I_52G_53F_54M_55C_67L_, Q9UKT9]	2.86	3.37	2.86	1.56
LYCPICGFMCTQKGNLLRHIKL [46L_47Y_49P_50I_52G_53F_54M_55C_67L_, Q9UKT9]	3.14	2.92	2.43	1.14
LGCPICGFMCTQKGNLLRHIKL [46L_47G_49P_50I_52G_53F_54M_55C_67L_, Q9UKT9]	3.42	1.83	1.01	0.537
LSCPICGFMCTQKGNLLRHIKL [46L_47S_49P_50I_52G_53F_54M_55C_67L_, Q9UKT9]	1.79	1.66	1.67	1.42
LKCPICGFMCTQKGNLLRHIKL [46L_47K_49P_50I_52G_53F_54M_55C_67L_, Q9UKT9]	-1.07	-2.03	-1.81	-0.667
LTCPICGFMCTQKGNLLRHIKL [46L_47T_49P_50I_52G_53F_54M_55C_67L_, Q9UKT9]	0.987	1.84	2.27	2.3
LVCPICGFMCTQKGNLLRHIKL [46L_47V_49P_50I_52G_53F_54M_55C_67L_, Q9UKT9]	0.688	2.15	2.09	2.63
LQCPICGFMCTQKGNLLRHIKL [46L_47Q_49P_50I_52G_53F_54M_55C_67L_, Q9UKT9]	0.655	2.15	2.04	3.55
